From PubChem BioAssay AID624136 (Broad Institute, 2012)
In all, about 17,000 compounds went through this assay and about 75 (0.4%) were called active.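 How the source made its calls: active means compounds whose four printed spots each glow above background more than chance allows, each with a p-value under 7%; inactive means the rest.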 Only a selection was taken, and actives are over-represented in it overall.

Tested on: mutant tumor protein p53 (GST-tagged), Homo sapiens
Assay: binders of human mutant p53, primary screen, biochemical, small molecule microarray, anti-GST fluorescence (AID 624136)
Details: small molecule microarray binding

outcome, inactive:
Cc1ccccc1-c1nnc(SCC(=O)Nc2ccc(S(N)(=O)=O)cc2)n1C
CC(C)(C)c1cn2c3ccccc3nc2n1CCN1CCOCC1
CNC[C@H]1Oc2ccc(NS(=O)(=O)c3ccccc3)cc2CC(=O)N([C@H](C)CO)C[C@@H]1C
CC(C)NC(=O)Nc1ccc2c(c1)C(=O)N([C@@H](C)CO)C[C@@H](C)[C@H](CN(C)C)OCCCC[C@H](C)O2
NC(CC(=O)Nc1ccc(Cl)cc1)C(=O)O (stereo not given)
C[C@@H]1CN([C@@H](C)CO)C(=O)c2cccc(NC(=O)c3ccncc3)c2O[C@@H]1CN(C)CC1CC1
C[C@@H]1CN([C@@H](C)CO)C(=O)c2cccc(NS(=O)(=O)c3cn(C)cn3)c2O[C@@H]1CN(C)Cc1ccc(Cl)c(Cl)c1
COc1ccc(CN(C)C[C@H]2Oc3c(NC(=O)C4CCCCC4)cccc3C(=O)N([C@@H](C)CO)C[C@H]2C)cc1
CC(=O)Nc1ccc(NC(=O)CN(c2ccc(I)cc2)S(C)(=O)=O)cc1
CN(CCc1ccccn1)S(=O)(=O)c1ccc2c3c(cccc13)C(=O)N2
CNC[C@@H]1OCCCC[C@@H](C)Oc2ccc(NS(C)(=O)=O)cc2C(=O)N([C@H](C)CO)C[C@@H]1C
CCN1CCOC(CC(=O)Nc2ccc3c(c2)OCCO3)C1=O (stereo not given)
C[C@@H]1CN([C@H](C)CO)C(=O)c2cc(NC(=O)Cn3cnnn3)ccc2O[C@@H]1CN(C)CC1CC1
C[C@@H]1CN([C@@H](C)CO)C(=O)c2cc(NS(=O)(=O)c3ccccc3)ccc2O[C@@H](C)CCCCO[C@@H]1CN(C)S(=O)(=O)c1cccs1
O=C(Cn1cnc([N+](=O)[O-])n1)Nc1c(Cl)cccc1Cl
COc1ccc(CN(C)C[C@H]2Oc3c(NS(=O)(=O)c4ccc(Cl)cc4)cccc3C(=O)N([C@H](C)CO)C[C@H]2C)cc1
Cn1c(COc2ccccc2)nnc1SCc1nc2ccccc2c(=O)[nH]1
Cc1noc(C)c1NC(=O)N(C)C[C@H]1Oc2c(NC(=O)c3nc4ccccc4s3)cccc2C(=O)N([C@@H](C)CO)C[C@@H]1C
COc1ccc(CN(C)C[C@H]2Oc3c(NC(=O)NC4CCCCC4)cccc3C(=O)N([C@@H](C)CO)C[C@@H]2C)cc1
Cc1noc(C)c1NC(=O)N(C)C[C@@H]1OCCCC[C@@H](C)Oc2ccc(NC(=O)C3CCCCC3)cc2C(=O)N([C@H](C)CO)C[C@@H]1C
CC1(C)C[C@H](O)C[C@@]2(C)[C@H]1[C@H](O)C=C1COC(=O)[C@@]12O
C[C@@H]1CN([C@@H](C)CO)C(=O)c2cccc(NC(=O)Nc3ccc(C(F)(F)F)cc3)c2O[C@@H]1CN(C)S(=O)(=O)c1cccs1
CC(=O)N[C@@H](C(=O)O[C@H]1CCC(C)(C)[C@@H]2CCC3=C(COC3=O)[C@@]12C)C(C)C
CCO/C([O-])=N\c1c[n+](N2CCOCC2)no1
C[C@@H]1CN([C@H](C)CO)C(=O)c2cccc(NS(=O)(=O)c3ccc(Cl)cc3)c2O[C@@H]1CN(C)CC1CC1
C[C@H](CO)N1C[C@H](C)[C@@H](CN(C)C(=O)Nc2ccccc2F)OCc2cn(nn2)CCCC1=O
Cc1noc(C)c1NC(=O)N(C)C[C@H]1Oc2ccc(N(C)C)cc2CC(=O)N([C@H](C)CO)C[C@H]1C
COc1ccc(C)cc1NC(=O)CSc1nc(SC)ns1
COc1ccc(CN(C)C[C@H]2Oc3ccc(NC(=O)Cn4cnnn4)cc3CC(=O)N([C@@H](C)CO)C[C@@H]2C)cc1
Cc1noc(C)c1NC(=O)Nc1cccc2c1O[C@@H](CN(C)Cc1ccc(C(F)(F)F)cc1)[C@@H](C)CN([C@@H](C)CO)C2=O
C[C@@H]1CN([C@@H](C)CO)C(=O)c2cccc(NS(=O)(=O)c3cn(C)cn3)c2O[C@H]1CN(C)Cc1ccc(Cl)c(Cl)c1
COc1cc(C2OC(c3cc(OC)c(OC)c(OC)c3)C(C)C2C)cc(OC)c1OC (stereo not given)
C[C@@H]1CN([C@@H](C)CO)C(=O)Cc2cc(NC(=O)Nc3ccc(F)cc3)ccc2O[C@@H]1CN(C)C(=O)NC1CCCCC1
C[C@H]1CCCCO[C@@H](CN(C)C(=O)C2CCCCC2)[C@@H](C)CN([C@@H](C)CO)C(=O)c2cc(NS(=O)(=O)c3cccs3)ccc2O1
O=C(CCc1nc(-c2ccccc2Cl)no1)Nc1ccccc1[N+](=O)[O-]
CC(C)NC(=O)Nc1ccc2c(c1)CC(=O)N([C@@H](C)CO)C[C@@H](C)[C@@H](CN(C)S(=O)(=O)c1ccccc1)O2
C[C@H](CO)N1C[C@H](C)[C@@H](CN(C)Cc2ccc(C(=O)O)cc2)Oc2ccc(NC(=O)Cn3cnnn3)cc2CC1=O
COc1ccc(NC(=O)Nc2cccc3c2O[C@@H](CN(C)Cc2ccncc2)[C@H](C)CN([C@H](C)CO)C3=O)cc1
COc1ccc(CN(C)C[C@H]2Oc3c(NS(=O)(=O)c4ccc(Cl)cc4)cccc3C(=O)N([C@H](C)CO)C[C@@H]2C)cc1
C[C@@H]1CN([C@H](C)CO)C(=O)Cc2cc(NC(=O)C3CC3)ccc2O[C@H]1CN(C)Cc1ccc2c(c1)OCO2
CCNc1nc(SCCOc2ccccc2)nc(N(C)C)n1
Cc1cc(C(=O)Nc2cccc3c2O[C@@H](CN(C)Cc2ccc(C(=O)O)cc2)[C@H](C)CN([C@@H](C)CO)C3=O)n(C)n1
Cc1ccc(-c2cn3c4c(sc3n2)CCCC4)cc1
C[C@@H]1CN([C@H](C)CO)C(=O)CCCn2cc(nn2)CO[C@@H]1CN(C)C(=O)c1ccc2ccn(C)c2c1
C[C@H](CO)N1C[C@H](C)[C@@H](CN(C)CC2CCCCC2)Oc2ccc(NC(=O)Cn3cnnn3)cc2CC1=O
CC(Sc1nnc(N)s1)C(=O)Nc1cccc(Cl)c1 (stereo not given)
C[C@H](CO)N1C[C@H](C)[C@@H](CN(C)C(=O)NC2CCCCC2)Oc2ccc(NC(=O)c3ccncc3)cc2CC1=O
C[C@H](CO)N1C[C@H](C)[C@@H](CN(C)Cc2ccc(Cl)c(Cl)c2)Oc2c(NC(=O)C3CCCCC3)cccc2C1=O
CC(=O)CC(=O)N1C(=O)N(C)[C@@]2(C)Oc3ccccc3[C@@H]1[C@H]2COC(=O)c1ccccc1
COc1ccc(CN(C)C[C@@H]2Oc3ccc(NC(=O)Nc4ccc(OC)cc4)cc3C(=O)N([C@H](C)CO)C[C@H]2C)cc1
C[C@@H]1CN([C@@H](C)CO)C(=O)Cc2cc(NS(C)(=O)=O)ccc2O[C@H]1CN(C)C(=O)Nc1ccccc1
Cc1noc(C)c1S(=O)(=O)Nc1ccc2c(c1)CC(=O)N([C@@H](C)CO)C[C@@H](C)[C@H](CN(C)C)O2
C[C@H]1CN([C@@H](C)CO)C(=O)c2cccc(NC(=O)C3CCOCC3)c2O[C@@H]1CN(C)C(=O)Nc1cccc2ccccc12
C[C@H](CO)N1C[C@H](C)[C@@H](CN(C)C)Oc2ccc(NS(=O)(=O)c3cccs3)cc2C1=O
COc1ccc(-c2cc(C(=O)N3CCCC3C(=O)O)c(C)o2)cc1OC (stereo not given)
C[C@H](CO)N1C[C@H](C)[C@@H](CN(C)C(=O)Nc2ccccc2)Oc2ccc(NC(=O)C3CC3)cc2CC1=O
C[C@@H]1CN([C@@H](C)CO)C(=O)c2cc(N(C)C)ccc2O[C@@H](C)CCCCO[C@H]1CN(C)Cc1ccncc1
CC(=O)Nc1ccc(NC(=O)CN(c2ccccc2Br)S(C)(=O)=O)cc1
C[C@H](CO)N1C[C@H](C)[C@H](CN(C)C)Oc2c(NC(=O)C3CCOCC3)cccc2C1=O
COc1ccc(CN(C)C[C@@H]2Oc3ccc(NC(=O)Nc4ccc(OC)cc4)cc3CC(=O)N([C@H](C)CO)C[C@H]2C)cc1
N#Cc1c(-c2ccccc2)cc(-c2ccccc2)nc1SCC(=O)O
C[C@@H]1CN([C@@H](C)CO)C(=O)Cc2cc(NS(C)(=O)=O)ccc2O[C@@H]1CN(C)Cc1ccc2c(c1)OCO2
CC(C)NC(=O)N(C)C[C@@H]1OCCCC[C@@H](C)Oc2ccc(NC(=O)Cc3ccccc3)cc2C(=O)N([C@H](C)CO)C[C@H]1C
CC(C)NC(=O)N(C)C[C@H]1OCCCC[C@H](C)Oc2ccc(NC(=O)Nc3ccc(C(F)(F)F)cc3)cc2C(=O)N([C@H](C)CO)C[C@@H]1C
Cc1cc(C(=O)Nc2cccc3c2O[C@@H](CN(C)C(=O)Nc2ccc(F)cc2)[C@H](C)CN([C@@H](C)CO)C3=O)n(C)n1
C=CC(C)(O)CCC1(C)C2=C(C(OC(C)=O)C(OC(C)=O)C1C)C(C)(C)CCC2 (stereo not given)
CCC(=O)O[C@]1(C(=O)CCl)[C@@H](C)CC2C3CCC4=CC(=O)C=C[C@]4(C)[C@@]3(F)[C@@H](O)C[C@@]21C (stereo not given in full)
O=C1O[C@@H](c2ccccc2)[C@@H](c2ccccc2)N2[C@@H](c3ccccc3OCCO)[C@]3(C(=O)Nc4ccc(C#CC5(O)CCCCCC5)cc43)[C@@H](C(=O)N3CCCCCCC3)[C@H]12
C[C@@H]1CCCCO[C@H](CN(C)Cc2ccncc2)[C@H](C)CN([C@H](C)CO)C(=O)c2cc(NC(=O)Nc3ccccc3)ccc2O1
COc1ccc(S(=O)(=O)N(C)C[C@H]2OCCCC[C@@H](C)Oc3ccc(NC(=O)CCC(F)(F)F)cc3C(=O)N([C@@H](C)CO)C[C@H]2C)cc1
